# Experimental data taken from PubChem BioAssay.
# Active and inactive are the calls of the source.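 The calls were made as follows, unless noted: active = inhibition above 20% together with a positive visual image hit; inconclusive = visual image hit but inhibition not above 20%; inactive = no visual image hit.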
# How the values were obtained:
# [1] = inhibitors of TNFa-induced NFkB p65 translocation, primary screen, imaging, HUVEC, MLSMR starter and 10KST1 sets (AID 438); conditions: HUVEC TNFa-induced p65 nuclear translocation; cell count: measured here: nuclei count (cytotoxicity indicator), at 2.08 µM; inhibition: at 2 µM, stronger effect = higher value, 0% TNFa-plus-vehicle, 100% no-TNFa wells;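 also: compound added about 3h40 before a 20 min TNFalpha stimulation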;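 as to inhibition: signal is the nuclear over cytoplasmic p65 intensity ratio per well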
# [2] = reduction of polyQ htt aggregates in cells – imaging, exon1htt(103Q)mCFP cells, high-content imaging, primary screen (AID 483;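 active = visual image review flags a hit and inhibition of aggregation exceeds 20%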;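 also: compound exposure lasted 3 days before fixation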;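 as to nuclei count: percent of the per-plate median nuclei count of sample wells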); conditions: exon1htt(103Q)mCFP cell line, aggregate imaging, at 2 µM; inhibition of aggregation: stronger effect = higher value; nuclei count: measured here: cell count, toxicity
# [3] = endothelial E-selectin expression blockers – imaging, HUVEC, immunofluorescence, MLSMR starter and 10KST1 sets, primary screen (AID 487;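 active = visually confirmed hit in the image check and inhibition above 20%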;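 as to inhibition: signal is fraction of cell area covered by stained E-selectin grains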;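 as to nuclei count: 100% = median nuclei count of all wells on the same plate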); conditions: HUVEC TNFalpha-induced E-selectin immunofluorescence imaging, at 2 µM; inhibition: stronger effect = higher value; nuclei count: measured here: cell number, toxicity
# [4] = biological target: Voltage-gated potassium channel subunit beta-2 (Rattus norvegicus) (UniProt P62483); assay: inhibitors of rat Kvbeta2 reductase activity – biochemical, NADPH fluorescence, primary screen (AID 622;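 active = fluorescence slope higher than the sample average by over 3 SD, cut at about -0.22 in these data, passing the limit was not always enough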;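 also: slope of raw intensity against log time taken from 70 to 1610 s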); conditions: recombinant KvBeta, 4-cyanobenzaldehyde reduction, at 10 µM, stronger effect = higher value
# Voltage-gated potassium channel subunit beta-2 (Rattus norvegicus), sequence (P62483 whole entry, looked up): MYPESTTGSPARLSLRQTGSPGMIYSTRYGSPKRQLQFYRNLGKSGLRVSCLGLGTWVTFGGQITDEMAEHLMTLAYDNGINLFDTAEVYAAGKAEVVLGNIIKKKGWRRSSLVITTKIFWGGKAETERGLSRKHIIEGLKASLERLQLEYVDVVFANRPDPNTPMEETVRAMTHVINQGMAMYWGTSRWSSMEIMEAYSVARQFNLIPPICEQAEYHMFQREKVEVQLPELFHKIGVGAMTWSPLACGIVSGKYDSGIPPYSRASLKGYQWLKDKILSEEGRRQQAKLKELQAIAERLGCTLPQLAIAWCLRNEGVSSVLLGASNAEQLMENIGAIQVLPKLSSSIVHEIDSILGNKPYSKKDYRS
# [5] = biological target: Voltage-gated potassium channel subunit beta-2 (Rattus norvegicus) (UniProt P62483); assay: enhancers of rat Kvbeta2 NADPH turnover – biochemical, NADPH fluorescence, primary screen (AID 623;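 active = NADPH fluorescence slope more negative than the mean of all samples by about 3 SD, 99.7% confidence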;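 also: fluorescence intensity change per second fitted from 20 to 320 s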); conditions: Recombinant KvBeta, NADPH fluorescence decrease slope, 10 min; at 10 µM; stronger effect = lower value
# [6] = biological target: Alpha-2C adrenergic receptor (Homo sapiens) (UniProt P18825); assay: compounds altering alpha2C-coupled GIRK flux – cell-based, HEK293 alpha2C/GIRK1/2, thallium flux, primary screen (AID 624;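 active = fluorescence slope after compound addition differing from the mean of all screened samples at 99.7% confidence, in either direction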;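 also: slope of fluorescence ratio to pre-addition baseline per second over 15 to 24 s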); conditions: thallium flux BTC fluorescence, at 10 µM, actives lie on both sides
# Alpha-2C adrenergic receptor (Homo sapiens), sequence (P18825 whole entry, looked up): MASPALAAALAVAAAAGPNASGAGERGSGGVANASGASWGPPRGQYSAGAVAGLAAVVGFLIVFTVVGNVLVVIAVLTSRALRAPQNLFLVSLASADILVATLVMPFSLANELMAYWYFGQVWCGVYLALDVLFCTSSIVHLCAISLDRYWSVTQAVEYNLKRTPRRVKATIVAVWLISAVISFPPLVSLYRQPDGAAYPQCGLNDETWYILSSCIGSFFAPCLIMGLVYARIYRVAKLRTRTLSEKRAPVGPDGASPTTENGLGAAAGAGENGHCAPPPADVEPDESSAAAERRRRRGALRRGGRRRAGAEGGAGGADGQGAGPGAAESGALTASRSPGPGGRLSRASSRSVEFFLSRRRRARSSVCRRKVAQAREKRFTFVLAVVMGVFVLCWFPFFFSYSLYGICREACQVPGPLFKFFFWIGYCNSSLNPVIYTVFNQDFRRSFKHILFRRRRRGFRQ
# [7] = blockers of RIG-like receptor reporter activation – cell-based, Sendai virus stimulus, luciferase, 10K MLSCN set, TLR/RLR signaling modifier project, primary screen (AID 602276;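 active = inhibition at or above 50% at 10 µM; inactive = inhibition below 50%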;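 also: firefly luciferase from ISG56 promoter only with Renilla not read in this screen; 0% = Sendai virus plus DMSO and 100% = medium plus DMSO without virus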); conditions: HEK293 RL24 IRF3 luciferase reporter, at 10 µM, stronger effect = higher value
# [8] = TLR3 IRF3 reporter activation blockers – cell-based, poly I:C stimulus, luciferase, 10K MLSCN set, primary screen (AID 602277;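 active = inhibition of the reporter signal at or above 50%; inactive = inhibition below 50%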); conditions: HEK293-TLR3 RL24 IRF3 luciferase reporter, at 10 µM, stronger effect = higher value
Structure (SMILES),cell count [1],inhibition [1],inhibition of aggregation [2],nuclei count [2] [%],inhibition [3],nuclei count [3] [%],fluorescence slope [4],NADPH fluorescence slope [5],slope [6],inhibition [7],inhibition [8]
O=C(CSCc1ccc(F)cc1)NC1CCCC1,750,-2.8% (inactive),12.7% (inactive),101,33% (inactive),93.5,-0.493 (inactive),-5.3e-05 (inactive),0.00649 (inactive),-26.1% (inactive),-75.4% (inactive)
CCn1c(C(=O)N2CCC(C(=O)NCc3ccc4c(c3)OCO4)CC2)cc2sccc21,505,-0.9% (inactive),-30.3% (inactive),75.4,-65.2% (inactive),120,-0.508 (inactive),-5.3e-05 (inactive),0.00644 (inactive),14.9% (inactive),-2.44% (inactive)
O=C(NCc1ccc(F)cc1)C1CCN(C(=O)NCc2ccccc2)CC1,643,-3.5% (inactive),2.3% (inactive),110,-18.5% (inactive),106,-0.448 (inactive),-4.9e-05 (inactive),0.00381 (inactive),5.76% (inactive),32.5% (inactive)
COc1ccc(Cl)cc1N1CC(c2nc3ccccc3[nH]2)CC1=O (centres undefined),542,1.4% (inactive),2% (inactive),114,1.9% (inactive),107,-0.607 (inactive),6.8e-06 (inactive),0.00704 (inactive),16.2% (inactive),16.9% (inactive)
CCOC(=O)CSc1nnc([C@H](CC(C)C)NC(=O)OC(C)(C)C)o1,696,6.5% (inactive),23.3% (inactive),81.4,13.7% (inactive),104,-0.501 (inactive),-1.8e-05 (inactive),0.0048 (inactive),13.5% (inactive),14.4% (inactive)
Cc1ccc(NC(=O)CCN2CCc3ccccc3C2)cc1,820,-9.6% (inactive),-13.1% (inactive),86.9,-44.8% (inactive),113,-0.463 (inactive),-0.000317 (inactive),0.00467 (inactive),5.12% (inactive),24.7% (inactive)
COc1ccccc1N1CCN(C(=O)c2ccc(S(=O)(=O)N3CCCCCC3)cc2)CC1,604,-13% (inactive),-9.1% (inactive),89.6,-59.2% (inactive),89.3,-0.606 (inactive),-2.1e-05 (inactive),0.0031 (inactive),-1.31% (inactive),-1.9% (inactive)
COc1ccc(NC(=O)CS(=O)CC(=O)Nc2cc(Cl)ccc2OC)cc1 (centres undefined),485,10.5% (inactive),5.3% (inactive),71.7,-34.6% (inactive),96,-0.362 (inactive),-6.2e-05 (inactive),0.00691 (inactive),13.1% (inactive),28.4% (inactive)
CC1CC(C)CN(Cc2nc3c(c(=O)n(C)c(=O)n3C)n2Cc2ccccc2Cl)C1 (centres undefined),705,-16.8% (inactive),-2.3% (inactive),78,37.7% (inactive),88,-0.482 (inactive),-4.6e-05 (inactive),0.00565 (inactive),-10.4% (inactive),-1.1% (inactive)
CC(C)CC1NC2(C(=O)N(C)c3ccccc32)C2C(=O)N(C(C)C)C(=O)C12 (centres undefined),798,-5.5% (inactive),-49.8% (inactive),72.1,13.8% (inactive),103,-0.482 (inactive),9.4e-06 (inactive),0.00636 (inactive),-1.45% (inactive),-17% (inactive)
CCOc1cccc(C(=O)N2CCCCC2c2cccnc2)c1 (centres undefined),269,-0.4% (inactive),-24.6% (inactive),95.1,-148% (inactive),101,-0.526 (inactive),-4.2e-05 (inactive),0.00421 (inactive),9.72% (inactive),19.7% (inactive)
Cn1c(=O)cc(OCCCC(=O)Nc2ccc3c(c2)OCCO3)c2ccccc21,361,-3.3% (inactive),-4.7% (inactive),101,-8.1% (inactive),113,-0.511 (inactive),-1.4e-05 (inactive),0.00629 (inactive),-5.46% (inactive),-1.3% (inactive)
COCCn1nnnc1C(c1cccs1)N1CCN(c2cc(C)ccc2C)CC1 (centres undefined),203,11.4% (inactive),-9% (inactive),84.8,-2.6% (inactive),96.9,-0.618 (inactive),2e-05 (inactive),0.00567 (inactive),11.1% (inactive),16.2% (inactive)
Cc1ccc(-c2nnn(CC(=O)N(Cc3ccco3)C(C(=O)NC(C)(C)C)c3cccs3)n2)o1 (centres undefined),643,3.5% (inactive),4.8% (inactive),85.8,-43.9% (inactive),117,-0.595 (inactive),-7.2e-05 (inactive),0.00341 (inactive),9.52% (inactive),12.3% (inactive)
